For assay [1], the target named is Glycogen synthase kinase-3 beta (Homo sapiens) (UniProt P49841). To be noted: at 1 µM.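 Further: reported values are mean percent inhibition of GSK3B.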
For assay [2], the target named is Homeodomain-interacting protein kinase 1 (Homo sapiens) (UniProt Q86Z02). To be noted: at 0.1 µM.
The target is the same in assay [3]. The conditions noted are these: at 1 µM.
For assay [4], the target named is T1, Homeodomain-interacting protein kinase 4 (Homo sapiens) (UniProt Q8NE63).
T1 sequence (whole entry): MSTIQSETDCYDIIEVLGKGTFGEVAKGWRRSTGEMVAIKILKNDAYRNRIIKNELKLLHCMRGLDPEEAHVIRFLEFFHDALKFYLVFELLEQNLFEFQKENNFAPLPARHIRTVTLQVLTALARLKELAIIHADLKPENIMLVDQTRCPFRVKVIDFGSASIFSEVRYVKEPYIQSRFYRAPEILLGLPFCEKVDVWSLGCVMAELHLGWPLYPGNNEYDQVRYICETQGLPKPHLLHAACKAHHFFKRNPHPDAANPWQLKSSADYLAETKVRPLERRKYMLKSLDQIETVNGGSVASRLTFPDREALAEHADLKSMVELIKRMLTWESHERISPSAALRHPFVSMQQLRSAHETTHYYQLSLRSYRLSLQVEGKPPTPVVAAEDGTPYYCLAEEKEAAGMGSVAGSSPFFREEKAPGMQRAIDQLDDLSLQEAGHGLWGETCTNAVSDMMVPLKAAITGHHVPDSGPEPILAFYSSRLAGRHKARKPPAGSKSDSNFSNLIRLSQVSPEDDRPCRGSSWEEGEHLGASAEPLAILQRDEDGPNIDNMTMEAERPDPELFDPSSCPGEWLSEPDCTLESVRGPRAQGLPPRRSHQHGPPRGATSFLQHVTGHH
The conditions noted are these: at 0.1 µM.

For assay [5], the target named is T1, Homeodomain-interacting protein kinase 4 (Homo sapiens). To be noted: at 1 µM.
For assay [6], the target named is Mitogen-activated protein kinase 9 (Homo sapiens) (UniProt P45984). To be noted: at 0.1 µM.
Assay [7] has the same target. To be noted: at 1 µM.
Assay [8] deals with Mitogen-activated protein kinase 1 (Homo sapiens) (UniProt P28482). To be noted: at 0.1 µM.
The target is the same in assay [9]. The conditions noted are these: at 1 µM.
In assay [10] the target is Mitogen-activated protein kinase 3 (Homo sapiens) (UniProt P27361). To be noted: at 0.1 µM.
For assay [11] the target is unchanged. The conditions noted are these: at 1 µM.
Assay [12] deals with SRSF protein kinase 3 (Homo sapiens) (UniProt Q9UPE1). The conditions noted are these: at 0.1 µM.
The target is the same in assay [13]. The conditions noted are these: at 1 µM.
For assay [14], the target named is Mitogen-activated protein kinase 14 (Homo sapiens) (UniProt Q16539). The conditions noted are these: at 0.1 µM.
Assay [15] shares this target. To be noted: at 1 µM.
The target in assay [16] is Mitogen-activated protein kinase 11 (Homo sapiens) (UniProt Q15759). To be noted: at 0.1 µM.
For assay [17] the target is unchanged. The conditions noted are these: at 1 µM.
The target in assay [18] is T2, Mitogen-activated protein kinase 13 (Homo sapiens) (UniProt O15264).
T2 sequence (whole entry): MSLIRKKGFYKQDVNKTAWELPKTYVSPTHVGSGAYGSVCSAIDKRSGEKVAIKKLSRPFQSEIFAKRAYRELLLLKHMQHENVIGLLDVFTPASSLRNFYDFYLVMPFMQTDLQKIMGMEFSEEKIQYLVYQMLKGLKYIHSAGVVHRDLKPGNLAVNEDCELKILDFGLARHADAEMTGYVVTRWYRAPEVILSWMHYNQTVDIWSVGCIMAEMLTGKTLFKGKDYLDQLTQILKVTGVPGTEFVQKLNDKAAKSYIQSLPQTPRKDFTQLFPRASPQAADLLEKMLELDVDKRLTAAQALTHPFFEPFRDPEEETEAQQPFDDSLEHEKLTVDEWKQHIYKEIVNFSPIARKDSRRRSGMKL
To be noted: at 0.1 µM.

Assay [19] deals with T2, Mitogen-activated protein kinase 13 (Homo sapiens). The conditions noted are these: at 1 µM.
The target in assay [20] is T3, Mitogen-activated protein kinase 12 (Homo sapiens) (UniProt P53778).
T3 sequence (whole entry): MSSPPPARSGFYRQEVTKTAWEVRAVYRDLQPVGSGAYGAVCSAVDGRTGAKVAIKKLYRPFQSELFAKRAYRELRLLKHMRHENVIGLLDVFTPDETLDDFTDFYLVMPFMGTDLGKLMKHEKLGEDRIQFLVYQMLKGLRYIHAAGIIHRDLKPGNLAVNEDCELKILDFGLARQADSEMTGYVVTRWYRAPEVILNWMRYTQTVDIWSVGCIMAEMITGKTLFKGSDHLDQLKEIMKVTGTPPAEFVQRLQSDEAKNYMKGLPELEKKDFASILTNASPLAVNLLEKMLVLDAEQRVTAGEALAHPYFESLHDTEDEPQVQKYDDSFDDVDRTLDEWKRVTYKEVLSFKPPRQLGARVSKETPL
The conditions noted are these: at 0.1 µM.

Structures are written as SMILES.

Sequence of Mitogen-activated protein kinase 14 (Homo sapiens) (Q16539 whole entry): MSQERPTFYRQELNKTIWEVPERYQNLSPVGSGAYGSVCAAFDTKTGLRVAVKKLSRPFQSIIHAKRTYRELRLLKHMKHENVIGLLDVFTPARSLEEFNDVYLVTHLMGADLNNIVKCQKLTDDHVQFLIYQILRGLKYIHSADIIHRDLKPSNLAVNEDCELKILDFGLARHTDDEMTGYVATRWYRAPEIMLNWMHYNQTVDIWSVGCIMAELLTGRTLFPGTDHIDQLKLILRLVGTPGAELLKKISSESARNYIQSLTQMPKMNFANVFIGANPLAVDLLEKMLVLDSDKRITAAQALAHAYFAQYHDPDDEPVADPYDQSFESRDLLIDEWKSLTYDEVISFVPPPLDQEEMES
Sequence of SRSF protein kinase 3 (Homo sapiens) (Q9UPE1 whole entry): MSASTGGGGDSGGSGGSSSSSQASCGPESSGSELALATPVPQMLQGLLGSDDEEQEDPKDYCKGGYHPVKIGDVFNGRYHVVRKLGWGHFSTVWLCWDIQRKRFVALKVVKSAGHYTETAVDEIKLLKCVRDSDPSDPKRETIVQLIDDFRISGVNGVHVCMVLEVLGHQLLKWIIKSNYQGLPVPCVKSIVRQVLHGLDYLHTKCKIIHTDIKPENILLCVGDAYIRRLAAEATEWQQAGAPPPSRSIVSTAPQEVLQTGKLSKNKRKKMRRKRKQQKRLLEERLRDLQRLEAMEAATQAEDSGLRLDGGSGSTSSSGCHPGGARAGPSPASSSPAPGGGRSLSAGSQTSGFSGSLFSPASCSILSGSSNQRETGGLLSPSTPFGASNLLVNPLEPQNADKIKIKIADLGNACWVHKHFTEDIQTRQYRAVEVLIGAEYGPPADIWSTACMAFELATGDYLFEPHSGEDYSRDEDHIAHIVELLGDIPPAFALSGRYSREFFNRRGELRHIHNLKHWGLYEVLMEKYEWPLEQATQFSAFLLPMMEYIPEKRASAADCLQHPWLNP
Sequence of Glycogen synthase kinase-3 beta (Homo sapiens) (P49841 whole entry, looked up): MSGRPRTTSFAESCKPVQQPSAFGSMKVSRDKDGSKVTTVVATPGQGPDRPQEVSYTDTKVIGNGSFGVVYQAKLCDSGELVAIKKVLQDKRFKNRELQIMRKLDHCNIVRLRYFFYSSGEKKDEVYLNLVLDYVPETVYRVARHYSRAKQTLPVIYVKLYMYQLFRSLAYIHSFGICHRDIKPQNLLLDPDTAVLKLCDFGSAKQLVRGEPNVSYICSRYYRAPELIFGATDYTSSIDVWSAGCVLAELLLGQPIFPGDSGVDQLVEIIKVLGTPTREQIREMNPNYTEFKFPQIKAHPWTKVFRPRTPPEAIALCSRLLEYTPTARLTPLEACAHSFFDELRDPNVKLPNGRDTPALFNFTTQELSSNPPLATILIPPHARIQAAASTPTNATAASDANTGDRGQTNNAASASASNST
Sequence of Mitogen-activated protein kinase 9 (Homo sapiens) (P45984 whole entry, looked up): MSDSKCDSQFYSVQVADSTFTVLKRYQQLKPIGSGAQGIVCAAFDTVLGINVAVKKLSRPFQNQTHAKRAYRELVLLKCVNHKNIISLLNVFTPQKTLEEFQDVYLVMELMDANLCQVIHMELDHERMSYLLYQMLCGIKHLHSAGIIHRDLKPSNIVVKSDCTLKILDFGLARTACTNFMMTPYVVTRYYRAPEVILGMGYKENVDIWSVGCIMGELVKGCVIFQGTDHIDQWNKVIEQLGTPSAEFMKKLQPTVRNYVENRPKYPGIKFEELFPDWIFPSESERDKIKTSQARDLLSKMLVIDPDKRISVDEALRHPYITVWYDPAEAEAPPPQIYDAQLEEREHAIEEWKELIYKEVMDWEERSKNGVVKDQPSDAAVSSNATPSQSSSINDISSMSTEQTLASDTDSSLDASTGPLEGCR
Sequence of Mitogen-activated protein kinase 11 (Homo sapiens) (Q15759 whole entry): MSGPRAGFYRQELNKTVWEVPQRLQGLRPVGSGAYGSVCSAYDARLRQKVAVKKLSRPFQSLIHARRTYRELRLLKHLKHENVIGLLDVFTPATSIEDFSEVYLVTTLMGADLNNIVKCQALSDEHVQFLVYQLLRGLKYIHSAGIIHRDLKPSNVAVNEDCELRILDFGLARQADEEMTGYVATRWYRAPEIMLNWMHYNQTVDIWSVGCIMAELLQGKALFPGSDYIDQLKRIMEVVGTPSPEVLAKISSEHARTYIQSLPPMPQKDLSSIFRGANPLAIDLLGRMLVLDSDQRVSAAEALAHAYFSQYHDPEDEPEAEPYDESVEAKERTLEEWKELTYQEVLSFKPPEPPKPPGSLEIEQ
Sequence of Mitogen-activated protein kinase 3 (Homo sapiens) (P27361 whole entry): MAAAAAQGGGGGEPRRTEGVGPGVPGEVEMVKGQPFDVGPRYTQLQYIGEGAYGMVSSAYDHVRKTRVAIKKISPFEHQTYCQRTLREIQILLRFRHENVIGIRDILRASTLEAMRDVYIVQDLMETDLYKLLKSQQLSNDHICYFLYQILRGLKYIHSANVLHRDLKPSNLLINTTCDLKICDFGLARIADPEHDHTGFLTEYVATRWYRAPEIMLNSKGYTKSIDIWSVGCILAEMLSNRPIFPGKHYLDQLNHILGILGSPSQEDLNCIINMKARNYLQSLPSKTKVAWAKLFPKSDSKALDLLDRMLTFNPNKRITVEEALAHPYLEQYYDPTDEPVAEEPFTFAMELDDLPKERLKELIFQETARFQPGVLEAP
Sequence of Homeodomain-interacting protein kinase 1 (Homo sapiens) (Q86Z02 whole entry, looked up): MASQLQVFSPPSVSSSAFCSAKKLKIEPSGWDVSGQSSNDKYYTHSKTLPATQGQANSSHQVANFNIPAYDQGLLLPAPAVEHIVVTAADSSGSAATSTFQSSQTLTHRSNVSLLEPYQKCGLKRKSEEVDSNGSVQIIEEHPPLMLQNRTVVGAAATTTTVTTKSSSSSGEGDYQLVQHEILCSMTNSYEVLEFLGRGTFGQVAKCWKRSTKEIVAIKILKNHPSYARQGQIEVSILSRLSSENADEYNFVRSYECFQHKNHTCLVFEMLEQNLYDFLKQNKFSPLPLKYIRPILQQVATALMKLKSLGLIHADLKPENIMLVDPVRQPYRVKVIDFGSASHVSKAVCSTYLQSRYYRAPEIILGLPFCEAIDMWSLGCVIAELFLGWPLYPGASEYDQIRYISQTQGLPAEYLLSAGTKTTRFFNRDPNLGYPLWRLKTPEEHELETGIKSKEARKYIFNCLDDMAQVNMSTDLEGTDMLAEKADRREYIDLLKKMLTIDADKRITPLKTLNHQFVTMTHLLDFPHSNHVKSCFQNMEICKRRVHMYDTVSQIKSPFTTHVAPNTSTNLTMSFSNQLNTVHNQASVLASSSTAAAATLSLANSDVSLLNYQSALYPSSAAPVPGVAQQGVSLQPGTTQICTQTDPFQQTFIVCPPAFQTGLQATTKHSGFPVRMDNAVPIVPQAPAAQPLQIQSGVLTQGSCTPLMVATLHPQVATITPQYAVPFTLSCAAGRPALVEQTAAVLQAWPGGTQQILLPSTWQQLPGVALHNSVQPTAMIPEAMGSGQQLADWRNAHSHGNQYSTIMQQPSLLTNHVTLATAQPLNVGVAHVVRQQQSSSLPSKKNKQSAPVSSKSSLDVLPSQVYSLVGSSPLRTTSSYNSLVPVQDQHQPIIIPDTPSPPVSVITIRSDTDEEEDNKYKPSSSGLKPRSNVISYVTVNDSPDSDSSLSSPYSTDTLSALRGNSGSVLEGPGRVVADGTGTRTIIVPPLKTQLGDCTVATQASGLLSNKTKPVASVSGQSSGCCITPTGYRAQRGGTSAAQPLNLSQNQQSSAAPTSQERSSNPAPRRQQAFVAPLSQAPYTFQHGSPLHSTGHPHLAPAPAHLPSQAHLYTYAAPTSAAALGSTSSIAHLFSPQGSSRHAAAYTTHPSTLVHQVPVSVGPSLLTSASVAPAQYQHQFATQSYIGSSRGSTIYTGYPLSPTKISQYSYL
Sequence of Mitogen-activated protein kinase 1 (Homo sapiens) (P28482 whole entry): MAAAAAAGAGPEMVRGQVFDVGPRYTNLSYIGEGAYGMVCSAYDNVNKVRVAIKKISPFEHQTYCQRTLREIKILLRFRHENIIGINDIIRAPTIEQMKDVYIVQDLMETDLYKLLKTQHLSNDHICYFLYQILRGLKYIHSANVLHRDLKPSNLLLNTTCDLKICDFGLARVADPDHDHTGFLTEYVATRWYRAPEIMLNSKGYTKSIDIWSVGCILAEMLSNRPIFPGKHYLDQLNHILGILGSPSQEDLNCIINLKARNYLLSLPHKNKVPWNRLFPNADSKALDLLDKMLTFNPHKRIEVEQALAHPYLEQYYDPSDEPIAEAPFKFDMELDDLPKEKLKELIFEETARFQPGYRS

What is called inhibition is the change of the read-out against control, counted positive when it falls. Turning to `Cc1ccc(C(=O)NC2CCCCC2)cc1-c1ccc(C(=O)NCC2CC2)cc1`, the inhibition was 0.33% in [1]; -0.44% in [2]; 1.1% in assay [3]; 1.23% in assay [4]; 3.16% in [5]; 5.74% in assay [6]. The inhibition in assay [7] was 6.33%; in assay [8] it was 3.78%; in assay [9] it was 4.11%; in assay [10], 2.55%; in [11], 0.88%; in assay [12], 1.95%. Besides, the inhibition in [13] is 0.5%; in [14] it was 5.36%; in assay [15], 17.4%; in [16], 4.59%; in assay [17], 14.2%; in [18], 1.77%. For the same compound, the inhibition was 2.53% in assay [19] and -0.98% in assay [20].

Take `CS(=O)(=O)CCN(CC#N)Cc1ccc(-c2ccc3ncnc(Nc4ccc(OCc5cccc(F)c5)c(Cl)c4)c3c2)o1`: the inhibition in assay [1] is -0.38%; in assay [2], -6.53%; in assay [3] it was -4.34%; in assay [4], 0.31%; in [5], 2.79%; in [6], -0.56%. In addition, the inhibition in assay [7] was 2.18%; in assay [8], 3.93%; in [9], 1.9%; in assay [10], 1.67%; in [11], 1.61%; in [12], -3.37%. Further, the inhibition was -0.95% in [13]; 4.64% in [14]; 3.94% in assay [15]; 1.26% in [16]; 0.56% in [17]; 3.05% in assay [18]. In addition, the inhibition in assay [19] came to 2.39%; in [20] it was 2.47%.

Regarding `CS(=O)(=O)CCNCc1ccc(-c2ccc3ncnc(Nc4ccc(OCc5cccc(F)c5)c(C(F)(F)F)c4)c3c2)o1`, the inhibition was -0.18% in assay [1]; -1.8% in assay [2]; -2.73% in [3]; -1.19% in [4]; -0.51% in assay [5]; 5.87% in assay [6]. Moreover, the inhibition in assay [7] is 4.78%; in assay [8], 5.04%; in assay [9], 5.42%; in [10], 2.83%; in assay [11], 2.51%; in [12], -1.77%. Further, the inhibition in [13] was -0.64%; in [14], 4.28%; in assay [15] it was 11.8%; in assay [16] it was 3.77%; in [17], 8.93%; in assay [18], 1.37%. Also, the results for the inhibition in [19] and in assay [20] were 5.37% and 1.92%, respectively.

Turning to `NS(=O)(=O)c1cccc(-c2ccc3c(NC(=O)C4CC4)n[nH]c3c2)c1`, the inhibition in [2] was -0.23%; in [3] it was 0.61%; in [4], 0.1%; in assay [5], 1.04%; in [6], -7.07%; in assay [7], -5.26%. Further, the inhibition is -2.53% in assay [8]; -5.17% in assay [9]; 0.73% in assay [10]; -0.05% in assay [11]; -0.57% in [12]; -6.73% in assay [13]. The inhibition in assay [14] was 6.37%; in [15], 9.34%; in assay [16] it was 1.5%; in assay [17], 5.3%; in assay [18], -0.02%; in [19], -0.14%. Moreover, the inhibition in assay [20] is -0.74%.

For `O=C(Nc1n[nH]c2nc(-c3ccco3)c(Br)cc12)C1CC1`, the inhibition in [2] was -1.07%; in assay [3], 3.67%; in [4] it was 0.54%; in assay [5], 2.1%; in [6], 2.66%; in assay [7] it was 3.7%. Also, the inhibition in [8] was -0.07%; in [9] it was 5.13%; in [10] it was 5.33%; in assay [11], 2.64%; in [12], -0.09%; in [13], -0.41%. For the same compound, the inhibition came out at 2.53% in assay [14]; 6.49% in assay [15]; 3.09% in [16]; 3.71% in [17]; 1.46% in assay [18]; 2.57% in [19]. The inhibition in [20] worked out at 2.55%.

Regarding `O=C1NC(=O)C(c2cccc(Cl)c2)=C1Nc1ccc(O)c(Cl)c1`, the inhibition in assay [2] was -2.68%; in [3], 1.28%; in assay [4], -1.68%; in assay [5], 0.62%; in [6], 3.34%; in assay [7], 1.38%. The inhibition in assay [8] is -0.66%; in [9] it was 1.91%; in assay [10], 2.05%; in assay [11], 2.28%; in assay [12] it was -0.01%; in [13], 2.47%. Besides, the inhibition in assay [14] is 1.38%; in assay [15] it was 8.66%; in assay [16], 1.96%; in assay [17], 4.99%; in assay [18] it was 0.26%; in assay [19] it was 0.3%. The inhibition in assay [20] is -0.58%.

Consider `Nc1ncnc2occ(-c3ccc(NC(=O)Nc4cccc(C(F)(F)F)c4)cc3)c12`, for which the inhibition in assay [1] was determined as 11%; in assay [2], 5.73%; in assay [3], 37.4%; in assay [4] it was 67.4%; in [5], 78.3%; in assay [6] it was 3.31%. The inhibition stood at 14.5% in assay [7]; 4.78% in assay [8]; 6.77% in assay [9]; 4.22% in assay [10]; 3.6% in assay [11]; 19% in [12]. Further, the inhibition in assay [13] came to 62.5%; in assay [14], 16.1%; in [15], 43.4%; in [16] it was 9.18%; in [17], 41%; in assay [18] it was 6.92%. Besides, the inhibition in assay [19] was determined as 19.3%; in assay [20] it was 7.81%.

The record behind these values is ChEMBL document CHEMBL1961873, “Compounds: GSK PKIS; Assays: Nanosyn kinase panel” (2012).
